Compounds with a hit are over-represented: about 4.9% of the library has one in this group of screens.
HSF1 inh – HSF1 inhibition; AID 2098; NIH3T3-HGL HSE-luciferase, MG132-induced, luminescence 8 h; stronger effect = lower value; 300,000 tested, 0.77% active; activity change, negative = inhibition, % at 7.5 µM (by protocol);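 active = more than half of replicate wells show activity change below -50%, luminescence cut by over half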;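 note: luciferase reports HSF-1 transcriptional activity via heat shock element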
HSF-1 act – increases HSF-1 driven luciferase reporter signal | activation, % at 9 µM | NIH3T3-HGL HSF-1 luciferase reporter, MG132, 8 h; 100% = twice DMSO control signal | 300,000 tested, 1.7% active;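 active = mean replicate activation of at least 50% with a set share of replicates each reaching 50%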
Platelet DG rel – platelet dense granule release activity; human platelet-rich plasma, SFLLRN dense granule ATP release, luminescence; inhibition, %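 (compounds screened at 7.5 µM in platelet-rich plasma)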; 300,000 tested, 0.22% active;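 active = mean replicate score, as percent of positive control, at or above 50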
HSP90 refold inh – HSP90 refolding inhibition in rabbit reticulocyte lysate; luciferase refolding luminescence, 3 h; inhibition, % at 5.6 µM; 290,000 tested, 0.91% active;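 active = inhibition above the screen-wide mean plus 3 SD, computed separately per campaign, cut at about 16% in these data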;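 note: inhibitors lower the luminescence because luciferase stays unfolded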
MPTP inh – permeability transition pore inhibition; 360,000 tested, 1.4% active; inhibition, % at 10 µM; AID 602449; isolated mouse mitochondria, Ca2+ swelling absorbance, 30 min;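 active = inhibition of 50% or more, scaled per plate between neutral and stimulator controls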
dFosB act – enhances mouse delta FosB homodimer DNA binding. 340,000 tested, 0.99% active. purified delta FosB, TAMRA-CDK5 oligo fluorescence polarization; percent of positive-control signal above neutral wells. activation, % at 25 µM;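 active = mean activation above about 17%, with every replicate also reaching it, limit read from the data, passing the limit was not always enough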
Target sequence (P13346 whole entry, looked up): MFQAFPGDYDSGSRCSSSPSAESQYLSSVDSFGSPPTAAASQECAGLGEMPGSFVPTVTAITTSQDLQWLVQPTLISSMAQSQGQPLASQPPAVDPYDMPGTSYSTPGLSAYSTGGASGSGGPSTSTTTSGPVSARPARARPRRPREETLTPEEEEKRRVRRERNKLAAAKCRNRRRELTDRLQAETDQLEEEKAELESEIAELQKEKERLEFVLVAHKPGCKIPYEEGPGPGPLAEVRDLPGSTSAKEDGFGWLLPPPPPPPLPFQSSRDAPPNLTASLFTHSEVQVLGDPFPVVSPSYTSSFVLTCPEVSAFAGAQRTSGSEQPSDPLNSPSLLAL
Large screens that a line does not name were inactive.

O=C(Nc1cc2c3c(c1)CC(=O)N3CCC2)c1c(F)cccc1F	none (no result: HSP90 refold inh)
Nc1cc(N)nc(SCCOc2ccccc2F)n1	HSF-1 act 66.4
N#CC1=C(N)C(C#N)(C#N)C(c2cccnc2)C2CC(c3ccccc3)CC=C12 (stereo not given)	HSF1 inh -55
O=C(CCl)Nc1cn(-c2ccccc2)nc1-c1ccc(F)cc1	HSF1 inh -84
COc1cccc(COC(=O)c2nn(-c3ccccc3)nc2N)c1	none
CCCN1C(=O)SC(CC(=O)Nc2ccccc2)C1=O (stereo not given)	none
c1ccc(OCCn2c(-c3ccco3)nc3ccccc32)cc1	none
O=c1[nH][nH]c(=S)n1-c1ccccc1C(F)(F)F	none (no result: HSF1 inh, HSF-1 act, Platelet DG rel, MPTP inh, dFosB act)
CCc1cc[n+](CC(=O)Nc2ccc(Cl)cc2Cl)cc1	HSF1 inh -72
N=c1c(C(=O)NC2CCCC2)cc2c(=O)n3ccccc3nc2n1Cc1ccccc1	HSF1 inh -91
CC(C(=O)O/N=C(\N)c1ccccn1)c1ccc([N+](=O)[O-])cc1 (stereo not given)	none
Oc1ccc(Br)cc1/C=N/Nc1ncc(-c2ccccc2)cn1	dFosB act 30
CCOC(=S)SCC(=O)Nc1nc(C)c(C)s1	HSF-1 act 235.7
CC(C)CN(CC(C)C)c1nc(N)c(C#N)c(CC#N)c1C#N	HSF-1 act 132
CCc1ccc2[nH]c3nc(SCc4nnc(-c5ccccc5)o4)nnc3c2c1	none
O=C(C1CCCN(S(=O)(=O)Cc2ccccc2)C1)N1CCc2ccccc21 (stereo not given)	HSF1 inh -58
COc1ccc(CNc2ncnc3sccc23)cc1	none
CN(C)CCNc1nc2sc3c(c2c(=O)n1-c1ccccc1)CCCCC3	HSF-1 act 50.4
CCOC(=O)/C(=N\Nc1ccccc1)P(=O)(c1ccccc1)c1ccccc1	none
COc1ccc(N2CCN(C(=O)c3ccccc3N(C)S(=O)(=O)c3ccc(C)cc3)CC2)cc1	none
CCOC(=O)C1CCN(c2c(NCc3ccc(C(=O)Nc4ccc(C)cc4)cc3)c(=O)c2=O)CC1	HSF1 inh -69
Cc1ccc(NC(=O)CC2OC(=O)c3ccccc32)cc1S(=O)(=O)N1CCCCCC1 (stereo not given)	none (no result: HSF1 inh, HSF-1 act, Platelet DG rel, HSP90 refold inh)
C=CCNc1nnnc2c1sc1nc(N3CCOCC3)c3c(c12)CCCC3	HSF1 inh -68
COc1ccc(-c2csc(Nc3cccc(C)n3)n2)cc1C	HSF-1 act 98
CCS(=O)(=O)c1ccc2oc(Nc3ccccc3Cl)nc2c1	Platelet DG rel 57.3
COC(=O)C1C=CC(OC2OC(COC(C)=O)C(OC(C)=O)C(OC(C)=O)C2OC(C)=O)n2c(=O)n(-c3ccccc3)c(=O)n21 (stereo not given)	none (no result: HSF1 inh, HSF-1 act, Platelet DG rel, HSP90 refold inh)
O=C(/C=C/c1cccc(O)c1)c1ccc(N2CCOCC2)cc1	HSF-1 act 74
O=C(N/N=C/c1ccco1)c1cc(-c2ccccc2)n[nH]1	none
O=C(Nc1ccc(OC(F)(F)F)cc1)Nc1cccnc1	none
O=C(O)c1cccc(NC(=O)c2ccccc2NC(=O)c2ccccc2F)c1	HSF1 inh -67.6
O=C(Nc1nc(-c2cccs2)cs1)c1cccc(S(=O)(=O)N2CCCCCC2)c1	HSF1 inh -61
CCOC(=S)SCC(=O)Nc1nc(-c2ccccc2)cs1	HSF-1 act 66.6
COc1cccc(C2N=C(c3ccccc3C)NO2)c1OC (stereo not given)	none
CCOc1ccccc1OCCn1ncc2ccc(OC)c(OC)c2c1=O	none
COc1cccc(CNc2ccc(Br)cn2)c1O	HSF-1 act 272
COc1ccc(C(=O)NC(=S)NCc2cccnc2)cc1Br	none
CC(=O)N1c2ccc(S(=O)(=O)N3CCC(C(=O)NCc4ccc(N(C)C)cc4)CC3)cc2CC1C (stereo not given)	none
O=C(Nc1cccc([N+](=O)[O-])c1)N1CCCCCC1	none
CCN(CC)S(=O)(=O)c1cc([N+](=O)[O-])ccc1NNC(=O)Nc1ccccc1OC	HSF-1 act 71.0
COc1ccccc1N=c1oc2cc(O)ccc2cc1C(N)=O	Platelet DG rel 57.0
O=C(Nc1ccccc1)c1ccccc1O	none
O=[N+]([O-])c1cnc(Sc2ccncn2)s1	HSF1 inh -67 (no result: HSF-1 act)
COc1ccc(CNc2nc(-c3cccnc3)nn2C(=O)C(C)C)cc1	none
COc1cc(SC)ccc1C(=O)Nc1ccc(C)cc1	HSF-1 act 55.3
O=C(NCc1cccnc1)c1cc(C2CCCCN2C(=O)OCc2ccccc2)on1 (stereo not given)	none (no result: HSF1 inh, HSF-1 act, Platelet DG rel, HSP90 refold inh, dFosB act)
c1ccc(CSc2ncn(-c3ccccc3)n2)cc1	none
CCOC(=O)CNc1nc(Cl)nc(Nc2ccc(Cl)cc2)n1	dFosB act inconclusive
Cc1cc(NC(=O)c2cc(-c3ccccn3)nc3ccc(Br)cc23)no1	dFosB act 57.8
COc1ccc(CNCC(O)(c2ccccc2)c2ccccc2)cc1	none
CCOC(=O)C1CCN(S(=O)(=O)c2ccc(NC(=O)c3ccco3)cc2)CC1	none
Cc1ccc(C)c(OCCn2cc(C(=O)O)c3ccccc32)c1	none
COc1ccc(/C=C/c2nc3ccccc3n2C)cc1	Platelet DG rel 113, HSP90 refold inh 40
CCCNC(=O)C1CCN(S(=O)(=O)c2ccc3[nH]c(=O)ccc3c2)CC1	HSP90 refold inh 35
CC(C)C(=O)N1CCN(c2ccccc2NC(=O)c2ccco2)CC1	none
CCOc1ccc(NC(=O)c2cc3ccccc3cc2OC)cc1	HSF-1 act 75
C[C@@H]1CCCCO[C@@H](CN(C)S(=O)(=O)c2ccccc2)[C@@H](C)CN([C@H](C)CO)C(=O)c2cc(NS(=O)(=O)c3ccc(F)cc3)ccc2O1	none (no result: HSF1 inh, HSF-1 act, Platelet DG rel, HSP90 refold inh, dFosB act)
O=C(Nc1ccn(Cc2ccccc2F)n1)c1ccc(COc2ccccc2Cl)cc1	none
Cc1ccnc(SCC(=O)c2ccc(Br)cc2)c1C#N	HSF-1 act 89.8
Cc1ccc(NC(=O)c2c(Cl)n(C)c3ccccc23)cc1	HSF-1 act 71.7
COc1cccc(-c2nn(C)c3sc(C(=O)N4CCOCC4)cc23)c1	HSP90 refold inh 27
COc1ccc(N(C(=O)CCl)C(C(=O)NCCc2ccccc2)c2cccs2)cc1Cl (stereo not given)	none
Nc1nc(Nc2ccccc2)nc(NC2CCCCC2)c1[N+](=O)[O-]	dFosB act 73
CCn1c(C(C#N)/C(=N\S(=O)(=O)c2cccs2)c2ccccc2)nc2ccccc21 (stereo not given)	HSF1 inh -66.1
Cc1nn(-c2ccccc2)c(Cl)c1C(=O)N1CCN(c2ncnc3c2cnn3-c2ccccc2)CC1	HSF1 inh -77
Oc1ccc(O)c(Cc2nc3ccccc3s2)c1	HSF-1 act 69
NC(=O)CSc1nnc(SCc2ccc(F)cc2)s1	none
COC(=O)C(=C/C(C)=C/c1cccs1)C(=O)OC	HSF-1 act 66.5
